In the supplement of paper PMC10811239:

Tested on: LEGO organoid PT (PTEN-/-; TP53-/-)
Assay: bioluminescence (viable cell) signal fold change after vs before treatment, normalised to DMSO (ratio); higher = more tumour cell growth / less inhibition
Settings: 10 µM; treatment time 6 days
Procedure: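 Luc2-labelled iPSC-derived glioblastoma-like organoids (LEGOs, genotypes PT = PTEN-/-;TP53-/-, PTCC = plus CDKN2A/B-/-, PTN = plus NF1-/-) were treated with 10 uM drug for 6 days (applied every other day) at 37 C. Bioluminescence imaging was done before treatment and 2 days after the last dose. BLI signals were normalised to the DMSO control on the same day and then to the pre-treatment signal (N=3).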

Question: How did the bioluminescence turn out when Cl.O=C1CN2Cc3c(ccc(Cl)c3Cl)NC2=N1 [Anagrelide hydrochloride] was run?
Answer: The bioluminescence was 1.02.

Question: For CCCC(CCC)C(=O)O.CCCC(CCC)C(=O)[O-].[Na+] [Divalproex Sodium], which bioluminescence is on record?
Answer: The bioluminescence was 0.727.

Question: How did the bioluminescence turn out when CCC1(c2ccccc2)C(=O)NCNC1=O [Primidone] was run?
Answer: Its bioluminescence is 0.985.

Question: How did the bioluminescence turn out when O=C1NC(=O)C(c2ccccc2)(c2ccccc2)N1 [Phenytoin] was run?
Answer: Its bioluminescence is 0.795.

Question: For Cl.O[C@@H](c1cc(C(F)(F)F)nc2c(C(F)(F)F)cccc12)[C@H]1CCCCN1 [Mefloquine hydrochloride], which bioluminescence is on record?
Answer: The bioluminescence was 0.499.

Question: CCCCS(=O)(=O)N[C@@H](Cc1ccc(OCCCCC2CCNCC2)cc1)C(=O)O [Tirofiban] was tested. Which bioluminescence did it give?
Answer: Its bioluminescence is 0.741.

Question: How did the bioluminescence turn out when CCOC(=O)N1CC\C(CC1)=C1\c2ccc(Cl)cc2CCc2cccnc12 [Loratadine] was run?
Answer: Its bioluminescence is 0.684.

Question: How did the bioluminescence turn out when Cc1cn([C@H]2C[C@H](N=[N+]=[N-])[C@@H](CO)O2)c(=O)[nH]c1=O [Zidovudine] was run?
Answer: The bioluminescence was 5.37.

Question: Which bioluminescence does the source give for CC/C(=C(\c1ccccc1)c1ccc(OCCN(C)C)cc1)c1ccccc1 [Tamoxifen] here?
Answer: Its bioluminescence is 0.646.

Question: How did the bioluminescence turn out when Cc1ccc(Nc2nccc(N(C)c3ccc4c(C)n(C)nc4c3)n2)cc1S(N)(=O)=O.Cl [Pazopanib HCl] was run?
Answer: The bioluminescence was 0.626.

Question: How did the bioluminescence turn out when COc1ccc2c(c1)c(CC(=O)O)c(C)n2C(=O)c1ccc(Cl)cc1 [Indometacin] was run?
Answer: The bioluminescence was 1.04.

Question: For O=C(CCCN1CC=C(n2c(=O)[nH]c3ccccc32)CC1)c1ccc(F)cc1 [Droperidol], which bioluminescence is on record?
Answer: Its bioluminescence is 1.37.

Question: With CC(C)(S)[C@@H](N)C(=O)O [d-penicillamin] as the compound, how does the bioluminescence read?
Answer: The bioluminescence was 0.964.

Question: Which bioluminescence does the source give for NC(=O)c1cnccn1 [Pyrazinamide] here?
Answer: The bioluminescence was 0.603.

Question: With COc1ccc([C@@H]2CC(=O)c3c(O)cc(O[C@@H]4O[C@H](CO[C@@H]5O[C@@H](C)[C@H](O)[C@@H](O)[C@H]5O)[C@@H](O)[C@H](O)[C@H]4O)cc3O2)cc1O [Hesperidin] as the compound, how does the bioluminescence read?
Answer: Its bioluminescence is 1.16.

Question: With CO/N=C(\C(=O)N[C@@H]1C(=O)N2C(C(=O)[O-])=C(C[N+]3(C)CCCC3)CS[C@H]12)c1csc(N)n1.Cl.Cl.O [Cefepime Dihydrochloride Monohydrate] as the compound, how does the bioluminescence read?
Answer: Its bioluminescence is 1.05.

Question: CCCCOc1ccc(C(=O)CCN2CCCCC2)cc1.Cl [Dyclonine hydrochloride] was tested. Which bioluminescence did it give?
Answer: Its bioluminescence is 0.967.

Question: How did the bioluminescence turn out when CC(=O)c1c(C)c2cnc(Nc3ccc(N4CCNCC4)cn3)nc2n(C2CCCC2)c1=O.O=S(=O)(O)CCO [Palbociclib Isethionate] was run?
Answer: The bioluminescence was 3.4.

Question: With Cl.N=C(N)NC(=O)Cc1c(Cl)cccc1Cl [Guanfacine hydrochloride] as the compound, how does the bioluminescence read?
Answer: Its bioluminescence is 1.1.

Question: How did the bioluminescence turn out when CC[C@@]1(O)C(=O)OCc2c1cc1n(c2=O)Cc2cc3c(CN(C)C)c(O)ccc3nc2-1.Cl [Topotecan hydrochloride] was run?
Answer: Its bioluminescence is 1.39.

Question: Which bioluminescence does the source give for CNCCC(Oc1ccc(C(F)(F)F)cc1)c1ccccc1.Cl (stereo not given) [Fluoxetine hydrochloride] here?
Answer: The bioluminescence was 0.929.

Question: Which bioluminescence does the source give for C#CCN[C@@H]1CCc2ccccc21 [Rasagiline] here?
Answer: Its bioluminescence is 2.76.

Question: How did the bioluminescence turn out when CN(C)CCCN1c2ccccc2CCc2ccccc21.Cl [Imipramine hydrochloride] was run?
Answer: Its bioluminescence is 0.921.

Question: CCOC(=O)c1ccc(C#Cc2ccc3c(c2)C(C)(C)CCS3)nc1 [Tazarotene] was tested. Which bioluminescence did it give?
Answer: The bioluminescence was 1.52.

Question: Oc1c(I)cc(Cl)c2cccnc12 [Clioquinol] was tested. Which bioluminescence did it give?
Answer: The bioluminescence was 0.859.

Question: Which bioluminescence does the source give for Cl.N=C1CCCN1Cc1[nH]c(=O)[nH]c(=O)c1Cl [Tipiracil hydrochloride] here?
Answer: The bioluminescence was 0.741.

Question: For O=C(O)c1cccnc1 [Niacin], which bioluminescence is on record?
Answer: The bioluminescence was 0.772.

Question: How did the bioluminescence turn out when C[C@@H]1O[C@]2(CS1)CN1CCC2CC1.C[C@@H]1O[C@]2(CS1)CN1CCC2CC1.Cl.Cl.O [Cevimeline hydrochloride hemihydrate] was run?
Answer: The bioluminescence was 0.884.

Question: C=C/C=C/C[C@@H](C)[C@@H](O)[C@H]1C(=O)N[C@@H](CC)C(=O)N(C)CC(=O)N(C)[C@@H](CC(C)C)C(=O)N[C@@H](C(C)C)C(=O)N(C)[C@@H](CC(C)C)C(=O)N[C@@H](C)C(=O)N[C@H](C)C(=O)N(C)[C@@H](CC(C)C)C(=O)N(C)[C@@H](CC(C)C)C(=O)N(C)[C@@H](C(C)C)C(=O)N1C [Voclosporin] was tested. Which bioluminescence did it give?
Answer: Its bioluminescence is 0.414.

Question: For CN(C)CCCN1c2ccccc2CCc2ccc(Cl)cc21.Cl [Clomipramine hydrochloride], which bioluminescence is on record?
Answer: The bioluminescence was 0.859.

Question: For Nc1nc(Cl)nc2c1ncn2[C@H]1C[C@H](O)[C@@H](CO)O1 [Cladribine], which bioluminescence is on record?
Answer: Its bioluminescence is 1.81.

Question: How did the bioluminescence turn out when O=C(c1cc(Cc2n[nH]c(=O)c3ccccc23)ccc1F)N1CCN(C(=O)C2CC2)CC1 [Olaparib] was run?
Answer: Its bioluminescence is 1.23.

Question: CC/C(=C(\c1ccccc1)c1ccc(OCCN(C)C)cc1)c1ccccc1.O=C(O)CC(O)(CC(=O)O)C(=O)O [Tamoxifen Z-isomer citrate] was tested. Which bioluminescence did it give?
Answer: The bioluminescence was 0.933.

Question: For CCC1(C)CC(=O)NC1=O (stereo not given) [Ethosuximide], which bioluminescence is on record?
Answer: The bioluminescence was 0.871.

Question: C[C@H]1COc2c(N3CCN(C)CC3)c(F)cc3c(=O)c(C(=O)O)cn1c23 [Levofloxacin] was tested. Which bioluminescence did it give?
Answer: The bioluminescence was 0.997.

Question: How did the bioluminescence turn out when CC1=NN(c2ccccc2)C(=O)C1 [Edaravone] was run?
Answer: Its bioluminescence is 0.893.

Question: How did the bioluminescence turn out when CN1CCN(CCCN2c3ccccc3Sc3ccc(C(F)(F)F)cc32)CC1.Cl.Cl [Trifluoperazine dihydrochloride] was run?
Answer: The bioluminescence was 0.771.

Question: With C[C@@H]1O[C@@H]1P(=O)(O)O.NC(CO)(CO)CO [Fosfomycin Tromethamine] as the compound, how does the bioluminescence read?
Answer: The bioluminescence was 0.757.

Question: How did the bioluminescence turn out when Cc1cnc(NC(=O)C2=C(O)c3ccccc3S(=O)(=O)N2C)s1 [Meloxicam] was run?
Answer: Its bioluminescence is 0.756.

Question: Which bioluminescence does the source give for CC[C@@H]1/C=C(\C)C[C@H](C)C[C@H](OC)[C@H]2O[C@@](O)(C(=O)C(=O)N3CCCC[C@H]3C(=O)O[C@H](/C(C)=C/[C@@H]3CC[C@H](Cl)[C@H](OC)C3)[C@H](C)[C@@H](O)CC1=O)[C@H](C)C[C@@H]2OC [Pimecrolimus] here?
Answer: The bioluminescence was 1.29.
